Source: PubChem (National Center for Advancing Translational Sciences (NCATS))
Compounds with a hit are over-represented: about 21% of the library has one in this group of screens.
Cycloheximide cs: counter-screen for Shiga toxin inhibitors: cycloheximide protein synthesis inhibition; cell reporter, cycloheximide protein synthesis inhibition counterscreen; max response, %; hit rate 12% among 300,000; AID 2314; in the data active = max response mostly above about 13%, no sharp cut-off; inactive = mostly below about 14%; also: read at 38.3 µM for the half of the compounds with a filed dose
Pf growth 48h: inhibits P. falciparum growth in the first generation, 48 h | P. falciparum luciferase growth in erythrocytes, 48 h | Potency, µM (top dose mostly 28.7 µM), hits mostly inhibitors | hit rate 5.9% among 310,000 | AID 504832
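Compounds are pin-transferred into medium, infected erythrocytes (2% hematocrit, 0.1% parasitemia final) are added, and plates sit one parasite generation at 37 C in 5% CO2. Detection reagent is then added and luminescence measured.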
Shiga toxin inh: blocks Shiga toxin action in Vero cells. Vero cells, Shiga toxin protein synthesis inhibition reporter. inhibition, % at 38.7 µM. hit rate 9.2% among 290,000. AID 2315; in the data active = inhibition mostly above about 28%, no sharp cut-off; inactive = mostly below about 43%
NS1 function inh: blocks influenza NS1 protein function; hit rate 0.4% among 270,000; Potency, µM (titrated, usually from 46.1 µM); AID 2326; calls by dose curve; also: actives are rising curves; nearly all actives have a fitted effect of over 50% in size
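Growth recovery, yeast-based: influenza A NS1 expressed in S. cerevisiae causes slow growth, and suppressors are detected by OD600. The parent strain without NS1 is used as positive control.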
Pf growth 96h: inhibits malaria parasite growth, 96 h; hit rate 6.9% among 320,000; AID 504834; Potency, µM (series often up to 28.7 µM), most hits filed as inhibitors; P. falciparum luciferase reporter growth, 96 h
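Luminescence readout: decreased luciferase signal marks inhibited growth of reporter-expressing P. falciparum in infected red cells (2% hematocrit, 0.05% parasitemia final), exposed to compound two generations (96 h, 37 C, 5% CO2).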
SARS PLpro yeast: SARS-CoV PLP inhibition in yeast. S. cerevisiae expressing SARS-CoV PLpro, growth rescue. Potency, µM (titrated, usually from 32.9 µM), usual class: activators. hit rate 0.19% among 330,000. AID 485353; calls by dose curve; also: nearly all actives have a fitted effect of over 55% in size
Numbers stand for hits; – = inactive; ? = inconclusive; · = no result given. Unless noted, calls follow the shape of the dose curve; as a rule, active = well fitted inhibition curve with a large enough effect; inconclusive = small, poorly fitted or top-dose-only effect, or another doubt; inactive = no such curve, though single readings can be large or run the other way.

SMILES	Cycloheximide cs	Pf growth 48h	Shiga toxin inh	NS1 function inh	Pf growth 96h	SARS PLpro yeast
Cc1c(Cl)ccc2c(C(=O)Nc3cc(C(C)(C)C)on3)cc(-c3ccccn3)nc12	–	–	–	–	2.1µM	–
O=C1c2ccccc2NC(c2ccccc2Br)N1CCCN1CCOCC1 (configuration not stated)	–	?	–	–	10µM	–
COc1ccc(C2C(C(=O)c3ccco3)=C(O)C(=O)N2c2nnc(C)s2)cc1 (configuration not stated)	54.9	–	76.0	–	?	–
COc1ccccc1/C=C1\NC(=S)N(CC2CCCO2)C1=O (configuration not stated)	27	·	–	–	–	–
C=CSc1sc(Cl)c(N2CCOCC2)c1[N+](=O)[O-]	–	8.28µM	–	–	–	–
CCOc1ccc(-n2cc(C(=O)N3CCC(C)CC3)c3cc(OC)c(OC)cc3c2=O)cc1	–	9.28µM	–	–	–	–
O=C(c1ccc(OC2CCN(Cc3ccccn3)CC2)cc1)N1CCCC(O)C1 (configuration not stated)	–	–	–	–	?	–
Cc1ccc(N(CC(=O)NCc2ccco2)C(=O)CCC(=O)Nc2nccs2)cc1	–	–	–	?	–	–
COc1ccc(NC(=O)c2cc(CC(C)C)nc3ccccc23)cc1	–	?	–	–	–	–
O=C1C=C(Nc2ccc(Cl)cc2Cl)CC(c2ccco2)C1 (configuration not stated)	–	–	–	·	?	–
CC(C)Cn1c(/C=C/c2ccco2)nc2ccccc21	19.1	–	–	–	?	–
COc1cccc(CNC(=O)CCC(=O)N2CC(C)Oc3ccccc32)c1OC (configuration not stated)	–	–	–	–	5.22µM	–
CN1C(=S)SC2CS(=O)(=O)CC21 (configuration not stated)	–	–	–	–	–	–
Cc1ccc(/C=N/NC(=O)Cc2ccc(O)cc2)s1	27	–	–	–	7.4µM	–
COC(=O)/C=C/CC(C)OS(N)(=O)=O (configuration not stated)	–	–	–	–	–	–
Cc1ccc(S(=O)(=O)Nc2ccccc2C(=O)NCC2CCCO2)cc1 (configuration not stated)	–	–	–	–	?	–
COc1ccc(CC(=O)Oc2ccc(C)cc2Br)cc1OC	–	–	–	–	–	–
N#C/C(=C/c1ccc2c(c1)OCO2)C(=O)Nc1ccc(O)cc1	49	–	–	–	?	–
Cc1cc(C)nc(SC(C)CNS(=O)(=O)c2ccccc2)n1 (configuration not stated)	–	?	–	·	–	–
COc1ccc(CCNC(=O)c2nnc(Cc3ccc(Cl)cc3)o2)cc1OC	–	·	–	–	–	–
Cc1cccc(NC(=O)Nc2ccc([N+](=O)[O-])cc2)n1	–	–	–	·	–	–
O=C(NCc1ccc2c(c1)OCO2)C1CCN(Cc2cnn(-c3ccccc3)c2-n2cccc2)CC1	–	?	–	–	–	·
COC(=O)C1=C(C)N(Cc2cccnc2)C(=O)/C1=C\c1sccc1C	–	?	–	–	–	–
Cc1nc([N+](=O)[O-])c(Br)n1Cc1ccccc1	–	?	–	–	–	–
CCOC(=O)C1=C(O)/C(=C\c2sccc2C)N=C1C	–	?	–	–	–	–
SMILES	Cycloheximide cs	Pf growth 48h	Shiga toxin inh	NS1 function inh	Pf growth 96h	SARS PLpro yeast
CS(=O)(=O)N(CC(=O)Nc1ccc(CC#N)cc1)c1ccc(C23CC4CC(CC(C4)C2)C3)cc1	22	10µM	77	–	?	–
c1ccc2c(c1)nc(Nc1ccc(N3CCCCC3)cc1)c1nncn12	15	–	–	–	–	–
O=C(COC(=O)c1cccc(Br)c1)NCCC1=CCCCC1	–	–	–	·	–	–
O=C1/C(=C/c2ccco2)SC(=S)N1CC1CCCO1 (configuration not stated)	26	–	63	–	–	–
Cc1ccccc1NS(=O)(=O)c1ccc(C(=O)N(C)CC(=O)Nc2ccccc2Br)cc1	·	·	·	·	·	–
COc1ccc(/C=N/NC(=O)c2ccn[nH]2)cc1Cn1nc(C)c([N+](=O)[O-])c1C	22.9	–	68.6	–	–	–
COc1ccc(OCc2ccc(C(=O)N3CCOCC3)cc2)cc1	28	–	56	–	–	–
COc1cccc(N2C(C(C)=O)=NN(c3ccccc3)C2c2ccc(N3CCOCC3)cc2)c1 (configuration not stated)	64	13µM	69	–	?	–
Cc1ccc(CNC(=O)C2CCCN(S(=O)(=O)c3ccc(F)cc3)C2)cc1 (configuration not stated)	–	–	–	–	?	–
N#Cc1c(Nc2ccccc2)c(C=NCCN2CCOCC2)c[nH]c1=O	–	–	–	–	9.3µM	–
Clc1cccc(Nc2ncnc3ccc(Br)cc23)c1	–	3.7µM	–	–	4.1µM	–
O=C(CSc1nnc2ccccn12)Nc1cccc(-c2nc3ccccc3s2)c1	–	–	39.4	–	?	–
O=C(CN1C(=O)NC(c2ccccc2)(c2ccccc2)C1=O)NCc1ccc(F)cc1	·	·	·	·	·	–
CCOC(=O)C1(Cc2ccccc2C)CCCN(C(=O)COC)C1 (configuration not stated)	23.1	–	40.8	–	?	–
CC(=O)c1ccc(NC(=O)Nc2ccc(NS(=O)(=O)c3ccc(C)cc3)cc2)cc1	–	?	–	–	–	–
COc1ccc(C2(C(=O)Nc3ccc(C)cc3)CCOCC2)cc1	–	?	–	–	–	–
CC1CCN(c2nc3c(c(=O)[nH]c(=O)n3C)n2Cc2ccccc2Cl)CC1	–	–	–	–	9.3µM	–
C=CC[C@H](CC(=O)N[C@H](CO)Cc1ccccc1)C(=O)N[C@H](COC(=O)[C@H](CC=C)CC(=O)OC(C)(C)C)Cc1c[nH]c2ccccc12	·	·	·	·	·	–
O=[N+]([O-])c1cccc(Cl)c1N1CCOCC1	–	–	–	–	?	–
O=c1c2ccccc2nc(SCc2ccccc2F)n1C1CCCC1	–	–	–	–	–	–
S=C=Nc1ccccn1	26.7	?	–	–	?	–
COc1ccc2nc(N=NC3=C(O)CC(C)(C)CC3=O)sc2c1	27.5	–	–	–	–	–
Cc1ccc(OCC(=O)Nc2cc(-c3nn4c(C)nnc4s3)ccc2C)cc1	–	?	–	–	7.4µM	–
CC(C)(C)c1ccc(C2=NC(=O)C(CC(=O)O)S2)cc1 (configuration not stated)	13	2.6µM	–	–	–	–
COc1cc(NC(=O)CN(C)S(=O)(=O)c2ccc3c(c2)CC(C)N3C(C)=O)cc(OC)c1OC (configuration not stated)	–	–	–	–	?	–
Cc1cc(Cl)ccc1NC(=O)CN(C)C1=NS(=O)(=O)c2ccccc21	·	–	·	·	–	–
CCOc1ccccc1N1CCN(C(=O)c2cc(S(=O)(=O)N(C)C)ccc2N2CCCC2)CC1	·	10µM	·	·	?	–
O=C(N/N=C/c1ccc2cccc(OCc3ccccc3)c2n1)c1ccc(Cl)cc1	31	–	61	–	–	–
CN(C)C1CCc2[nH]c3ccc(NC(=O)c4ccc(F)cc4)cc3c2C1 (configuration not stated)	–	·	–	·	·	·
